Measured values taken from PubChem BioAssay (NCI).
About 83,000 compounds went through this panel and 20% of them were active in at least one assay; those are over-represented in the sample as a whole.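 Activity criterion: percent growth below 10, measured after cells in 96-well plates were exposed to a single compound concentration for 48 hours.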 Active and inactive are the calls of the source.

system: UACC-62 melanoma; assay: NCI-60 one-dose screen, 48 h (100 = growth as untreated, 0 = no growth, -100 = all killed); details: 10 µM unless noted

SMILES | growth
CN(C)Cc1ccccn1 | 97.8% (inactive)
CCNCC(C)(C)O | 102% (inactive)
CCOS(=O)(=O)c1ccc([N+](=O)[O-])cc1 | 101% (inactive)
CCCCCCCCCCCCSC1=C(Cl)C(=O)C(OC)=C(OC)C1=O | 45.4% (inactive)
CN(C(=S)S(=O)(=O)C12CC3CC(CC(C3)C1)C2)c1ccccc1 | 91.8% (inactive)
N#Cc1ccc2nc[nH]c2c1 | 105% (inactive)
CCCCCC#CC(=O)O | 104% (inactive)
CC(=O)C1C(=O)C(=O)N(c2ccc(Cl)c(Cl)c2)C1=O (centres undefined) | 101% (inactive)
CC(C)OCC(CCl)OC(=O)Nc1ccccc1 (centres undefined) | 101% (inactive)
COc1ccc(C(=O)/C(=N/Nc2ccccc2)c2ccc(OC)cc2)cc1 | 79.2% (inactive)
Cc1cc(Nc2ccc3c(c2)OCO3)c2cc3c(cc2n1)OCO3 | 34% (inactive)
NC(=O)N1CCOCC1 | 104% (inactive)
CC(=O)Nc1ccc(O)c(C)c1 | 104% (inactive)
COc1cccc2c1Cc1ccccc1-2 | 99.3% (inactive)
C=COC(=O)CCOCC(CC)CCCC (centres undefined) | 99.5% (inactive)
N#C/C(=C\c1ccc(C#N)cc1)C(=O)c1ccccc1 | 92.8% (inactive)
Cc1cccc(C)c1NC(=S)/N=C\c1c(O)[nH]c(=O)[nH]c1=O | 90.9% (inactive)
COc1ccc(C(=O)C(=O)c2ccccc2)cc1 | 99.2% (inactive)
O=C1CSc2ccccc2N1 | 106% (inactive)

SMILES | growth
Cc1c(Cl)cccc1NC(=S)NC(=O)c1ccccc1 | 92.7% (inactive)
CC(c1ccccc1)N(C)C (centres undefined) | 94.5% (inactive)
CCOC(=O)/C(O)=C(\C=N\C(=S)Nc1ccc(Cl)c(Cl)c1)C(=O)OCC | 88.4% (inactive)
CCC(=O)C1C(=O)c2ccccc2C1=O | 104% (inactive)
CCCCCCCCCc1ccc(OC(C)=O)cc1 | 107% (inactive)
Nc1ncnc(Nc2ccc(C(F)(F)F)cc2)n1 | 89.1% (inactive)
CCOP(=O)(OCC)/C(=C\N1C(=O)CC(=O)NC1=S)C(=O)OC | 98.6% (inactive)
C=CCOc1ccc(Cl)cc1Cl | 92.7% (inactive)
NNC(=O)N/N=C1\C(=O)N(c2nccs2)C(=O)C(=O)C1c1nc2ccccc2s1 (centres undefined) | 90.5% (inactive)
Cc1cc(Cl)cc(Cc2cc(Cl)cc(C)c2O)c1O | 16.1% (inactive)
C=CCN1CCCC1=O | 86.1% (inactive)
COc1cc(C(=O)O)c(O)c(C(C)(C)C)c1 | 104% (inactive)
CC(=O)OCC1OC(n2cnc3c(=S)nc(N)[nH]c32)C(OC(C)=O)C1OC(C)=O (centres undefined) | 65.2% (inactive)
CCC(=O)Oc1ccc2ccccc2c1 | 92.1% (inactive)
CCOC(=O)C(=O)CC(=O)c1ccccc1 | 93.3% (inactive)
Cc1ccc(NCN2C(=O)c3ccccc3C2=O)c(C)n1 | 109% (inactive)
CC(C)c1ncc([N+](=O)[O-])n1C | 107% (inactive)
O=C(O)c1c[nH]c2ccccc2c1=O | 101% (inactive)

system: LOX IMVI melanoma; assay: as above; details: 10 µM

SMILES | growth
CN(C)Cc1ccccn1 | 96.3% (inactive)
CCNCC(C)(C)O | 101% (inactive)
CCOS(=O)(=O)c1ccc([N+](=O)[O-])cc1 | 97.7% (inactive)
CCCCCCCCCCCCSC1=C(Cl)C(=O)C(OC)=C(OC)C1=O | 11.7% (inactive)
CN(C(=S)S(=O)(=O)C12CC3CC(CC(C3)C1)C2)c1ccccc1 | 81.1% (inactive)
N#Cc1ccc2nc[nH]c2c1 | 101% (inactive)
CCCCCC#CC(=O)O | 104% (inactive)
CC(=O)C1C(=O)C(=O)N(c2ccc(Cl)c(Cl)c2)C1=O (centres undefined) | 94.4% (inactive)
CC(C)OCC(CCl)OC(=O)Nc1ccccc1 (centres undefined) | 97% (inactive)
COc1ccc(C(=O)/C(=N/Nc2ccccc2)c2ccc(OC)cc2)cc1 | 92.1% (inactive)
Cc1cc(Nc2ccc3c(c2)OCO3)c2cc3c(cc2n1)OCO3 | 14.3% (inactive)
NC(=O)N1CCOCC1 | 107% (inactive)
CC(=O)Nc1ccc(O)c(C)c1 | 95.4% (inactive)
COc1cccc2c1Cc1ccccc1-2 | 80.3% (inactive)
C=COC(=O)CCOCC(CC)CCCC (centres undefined) | 98.8% (inactive)
N#C/C(=C\c1ccc(C#N)cc1)C(=O)c1ccccc1 | 98.8% (inactive)
Cc1cccc(C)c1NC(=S)/N=C\c1c(O)[nH]c(=O)[nH]c1=O | 98.2% (inactive)
COc1ccc(C(=O)C(=O)c2ccccc2)cc1 | 100% (inactive)
O=C1CSc2ccccc2N1 | 88% (inactive)

SMILES | growth
Cc1c(Cl)cccc1NC(=S)NC(=O)c1ccccc1 | 99.3% (inactive)
CC(c1ccccc1)N(C)C (centres undefined) | 113% (inactive)
CCOC(=O)/C(O)=C(\C=N\C(=S)Nc1ccc(Cl)c(Cl)c1)C(=O)OCC | 92.9% (inactive)
CCC(=O)C1C(=O)c2ccccc2C1=O | 98.1% (inactive)
CCCCCCCCCc1ccc(OC(C)=O)cc1 | 104% (inactive)
Nc1ncnc(Nc2ccc(C(F)(F)F)cc2)n1 | 100% (inactive)
CCOP(=O)(OCC)/C(=C\N1C(=O)CC(=O)NC1=S)C(=O)OC | 98.6% (inactive)
C=CCOc1ccc(Cl)cc1Cl | 99.6% (inactive)
NNC(=O)N/N=C1\C(=O)N(c2nccs2)C(=O)C(=O)C1c1nc2ccccc2s1 (centres undefined) | 96.3% (inactive)
Cc1cc(Cl)cc(Cc2cc(Cl)cc(C)c2O)c1O | 5.44% (active)
C=CCN1CCCC1=O | 108% (inactive)
COc1cc(C(=O)O)c(O)c(C(C)(C)C)c1 | 98.8% (inactive)
CC(=O)OCC1OC(n2cnc3c(=S)nc(N)[nH]c32)C(OC(C)=O)C1OC(C)=O (centres undefined) | 19.7% (inactive)
CCC(=O)Oc1ccc2ccccc2c1 | 92.2% (inactive)
CCOC(=O)C(=O)CC(=O)c1ccccc1 | 98.6% (inactive)
Cc1ccc(NCN2C(=O)c3ccccc3C2=O)c(C)n1 | 104% (inactive)
CC(C)c1ncc([N+](=O)[O-])n1C | 108% (inactive)
O=C(O)c1c[nH]c2ccccc2c1=O | 97.2% (inactive)
